“And” between values parts separate entries of the source, which are not always exact repeats. Equal entries are not always repeated. Inconclusive results are not listed. The source made the active and inactive calls. Unless noted, the call rests on the fitted dose curve.
On the % scale 0 is the no-effect control and ±100 the full control effect.

A short description of one assay: qHTS assay to identify small molecule agonists of the hypoxia (HIF-1) signaling pathway (AID 1224846; active means well fitted activation curve with a large enough effect in the signal ratio in the repeat runs, not every such curve was filed as active; the % refers to the signal ratio). As to conditions: HRE-bla ME-180 cells, beta-lactamase ratio, 17 h; series mostly up to 76.8 µM; activation: at the top concentration. Summed up:
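Hypoxia-pathway activation was scored as increased beta-lactamase from an HRE-controlled reporter in ME-180 cells; plated at 2,000 cells per well with 0.5% dialyzed FBS, they were exposed 17 hrs to compounds and then given CCF4-AM.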
(In general: Quantitative high-throughput screening tests each substance at several concentrations.)
As for `Cc1nc(N(C)C)nc(OC(=O)N(C)C)c1C`, the “activation” value is -0.847% (inactive).

Consider `FC(Cl)(Cl)C(F)(Cl)Cl`, for which the “activation” value was -1.12% (inactive).

For `CC(Oc1cccc(Cl)c1)C(=O)O` (stereo unspecified), the “activation” value was -0.0772% (inactive).

With `CCCCOC(=O)CCC(=O)OCCCC`, the “activation” value is 0.0453% (inactive).

Take `CCSCc1ccccc1OC(=O)NC`: the “activation” value was 0.6% (inactive).

As to `CCCSP(=S)(OCC)Oc1ccc(SC)cc1` (stereo unspecified), the “activation” value was 0.742% (inactive).

On to `C[C@@H]1C[C@@H]([C@H](O)CC2CC(=O)NC(=O)C2)C(=O)[C@@H](C)C1`, for which the result was inactive.

With `O=C=NC1CCCCC1`, the “activation” value was -1.51% (inactive).

Regarding `C1CS1`, the “activation” value is -0.636% (inactive).

As to `O=C(N[C@H]1CN2CCC1CC2)c1ccc2c(c1)OCCO2`, the “activation” value is -0.474% (inactive).

Take `CON(C)C(=O)Nc1ccc(Cl)cc1`: the “activation” value was -1.06% (inactive).

On to `CCOP(=S)(S)OCC`, for which the “activation” value is 0.0692% (inactive).

`CCc1ccccc1N`: the “activation” value is -1.25% (inactive).

`COc1cc(CC#N)cc(OC)c1OC`: the “activation” value was -1.46% [at 35.5 µM] (inactive).

Take `C[C@H]1O[C@H](OC2[C@@H](O)[C@@H](O)C(O)[C@H](O)[C@H]2O)[C@@H](N)C[C@@H]1N=C(N)C(=O)O` (stereo partly specified): the “activation” value is 0.804% (inactive).

`CCCCCCCCCCCCCCCl`: the “activation” value is -0.633% (inactive).

Take `CC(C)(C)c1ccc(CCOc2ncnc3ccccc23)cc1`: the “activation” value was -0.409% (inactive).

With `N#CC(C#N)=C(C#N)C#N`, the “activation” value is -0.983% (inactive).

`CCCCCCCCP(=O)(O)O`: the “activation” value is -1.56% (inactive).

As for `COc1cc(C[C@@H](C)N)c(OC)cc1Br`, the “activation” value is 0.382% (inactive).

Turning to `CC1(C)CC(=O)CC(C)(C)N1[O]`, the “activation” value was -1.06% (inactive).

For the molecule `CC(C)(C)N(NC(=O)c1ccc(Cl)cc1)C(=O)c1ccccc1`, the “activation” value is -0.237% (inactive).

As for `COC(=O)Cc1ccccc1`, the “activation” value was -1.25% (inactive).

Turning to `C#C[C@]1(O)CC[C@H]2[C@@H]3CCC4=CC(=O)CCC4=C3C=C[C@@]21CC`, the “activation” value was 3.61% [at 35.5 µM] (inactive).

As for `CC(O)CN1CCN(CC(=O)[O-])CCN(CC(=O)[O-])CCN(CC(=O)[O-])CC1.[Gd+3]` (stereo unspecified), the “activation” value was -0.853% [at 35.5 µM] (inactive).

Regarding `O=C(N/N=C/c1ccc([N+](=O)[O-])o1)c1cc([N+](=O)[O-])cc([N+](=O)[O-])c1O`, the “activation” value was 0.953% [at 35.5 µM] (inactive).

As to `O=C(Cc1ccccc1)c1ccccc1`, the “activation” value was -0.397% (inactive).

For the molecule `O=C(O)C(F)(F)C(F)(F)C(F)(F)C(F)(F)C(F)(F)F`, the “activation” value was -1.37% (inactive).

Turning to `CN1CC[C@]23c4c5ccc(O)c4O[C@H]2[C@@H](O)C=C[C@H]3[C@H]1C5`, the “activation” value is -0.224% (inactive).

`ClCc1ccccc1Cl`: the “activation” value is -0.911% (inactive).

Take `CN(C1CCCCC1)C1CCCCC1`: the “activation” value is -1.16% (inactive).

In the case of `C=C(Cl)Cl`, the “activation” value was -0.279% (inactive).

With `N#CC(C#N)=Cc1ccc(O)c(O)c1`, the “activation” value was -1.31% [at 35.5 µM] (inactive).

Regarding `CCOc1cccc(C2(N3CCN(c4ccccc4)CC3)CCC(C)CC2)c1` (stereo unspecified), the “activation” value was 0.0662% (inactive).

The nature of a further assay: qHTS assay to identify small molecule agonists of H2AX - cell viability counter screen (AID 1224847). Further: nearly all actives have a fitted effect of over 30% in size. Further: potency means the concentration at half of the fitted maximal effect. On activity change, negative = cytotoxicity: top concentration of the series differs between compounds. The note with it: CHO-K1 viability, CellTiter-Glo luminescence, 3 h; series mostly up to 154 µM; activity change, negative = cytotoxicity: at the top concentration. Summed up:
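Viability of CHO-K1 (wild type) cells after 3 hr compound exposure was measured by CellTiter-Glo luminescence.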
On to `Cc1nc(N(C)C)nc(OC(=O)N(C)C)c1C`, for which the “activity change, negative = cytotoxicity” value is -0.024% (inactive).

As to `FC(Cl)(Cl)C(F)(Cl)Cl`, the “activity change, negative = cytotoxicity” value is -0.185% (inactive).

Regarding `CC(Oc1cccc(Cl)c1)C(=O)O` (stereo unspecified), the “activity change, negative = cytotoxicity” value was -0.349% (inactive).

As to `CCCCOC(=O)CCC(=O)OCCCC`, the “activity change, negative = cytotoxicity” value was -2.44% (inactive).

`CCCSP(=S)(OCC)Oc1ccc(SC)cc1` (stereo unspecified): the “activity change, negative = cytotoxicity” value is -5.16% (inactive).

For `C[C@@H]1C[C@@H]([C@H](O)CC2CC(=O)NC(=O)C2)C(=O)[C@@H](C)C1`, the Potency result is “inactive”.

Consider `O=C=NC1CCCCC1`, for which the “activity change, negative = cytotoxicity” value was -1.12% (inactive).

On to `C1CS1`, for which the “activity change, negative = cytotoxicity” value was -0.183% (inactive).

As for `O=C(N[C@H]1CN2CCC1CC2)c1ccc2c(c1)OCCO2`, the “activity change, negative = cytotoxicity” value is 1.38% (inactive).

For `CON(C)C(=O)Nc1ccc(Cl)cc1`, the “activity change, negative = cytotoxicity” value was -4% (inactive).

As to `CCOP(=S)(S)OCC`, the “activity change, negative = cytotoxicity” value was -1.07% (inactive).

As to `CCc1ccccc1N`, the “activity change, negative = cytotoxicity” value was -2.27% (inactive).

Turning to `CCCC[N+]1(C)[C@@H]2CC(OC(=O)[C@H](CO)c3ccccc3)C[C@H]1[C@@H]1O[C@@H]12` (stereo partly specified), the “activity change, negative = cytotoxicity” value was 0.795% [at 70.9 µM] (inactive).

In the case of `COc1cc(CC#N)cc(OC)c1OC`, the “activity change, negative = cytotoxicity” value is 0.349% [at 70.9 µM] (inactive).

In the case of `C[C@H]1O[C@H](OC2[C@@H](O)[C@@H](O)C(O)[C@H](O)[C@H]2O)[C@@H](N)C[C@@H]1N=C(N)C(=O)O` (stereo partly specified), the “activity change, negative = cytotoxicity” value is 0.0005% (inactive).

On to `CCOC(=O)c1cncn1C(C)c1ccccc1` (stereo unspecified), for which the “activity change, negative = cytotoxicity” value was -0.523% [at 70.9 µM] (inactive).

Regarding `CCCCCCCCCCCCCCCl`, the “activity change, negative = cytotoxicity” value was 0.0421% (inactive).

Turning to `CC(C)(C)c1ccc(CCOc2ncnc3ccccc23)cc1`, the “activity change, negative = cytotoxicity” value was 4.79% (inactive).

`N#CC(C#N)=C(C#N)C#N`: the “activity change, negative = cytotoxicity” value was 4.46% (inactive).

As to `CCCCCCCCP(=O)(O)O`, the “activity change, negative = cytotoxicity” value is 5.23% (inactive).

On to `COc1cc(C[C@@H](C)N)c(OC)cc1Br`, for which the “activity change, negative = cytotoxicity” value is -2.33% (inactive).

Regarding `CC1(C)CC(=O)CC(C)(C)N1[O]`, the “activity change, negative = cytotoxicity” value was 0.699% (inactive).

On to `CC(C)(C)N(NC(=O)c1ccc(Cl)cc1)C(=O)c1ccccc1`, for which the “activity change, negative = cytotoxicity” value is -5.91% (inactive).

For `O=[N+]([O-])O[C@H]1CO[C@H]2[C@@H]1OC[C@H]2O[N+](=O)[O-]`, the “activity change, negative = cytotoxicity” value is -1.77% [at 70.9 µM] (inactive).

Regarding `COC(=O)Cc1ccccc1`, the “activity change, negative = cytotoxicity” value was 0.132% (inactive).

For `C#C[C@]1(O)CC[C@H]2[C@@H]3CCC4=CC(=O)CCC4=C3C=C[C@@]21CC`, the Potency is 34.8 µM (active).

`CC(O)CN1CCN(CC(=O)[O-])CCN(CC(=O)[O-])CCN(CC(=O)[O-])CC1.[Gd+3]` (stereo unspecified): the “activity change, negative = cytotoxicity” value was 3.62% [at 70.9 µM] (inactive).

Turning to `O=C(N/N=C/c1ccc([N+](=O)[O-])o1)c1cc([N+](=O)[O-])cc([N+](=O)[O-])c1O`, the “activity change, negative = cytotoxicity” value was 5.55% [at 70.9 µM] (inactive).

For `CCC(C)(C)c1ccc(O)c(C(C)(C)CC)c1`, the Potency is 88.8 µM (active) and 40.1 µM (active).

As to `O=C(Cc1ccccc1)c1ccccc1`, the “activity change, negative = cytotoxicity” value was -1.98% (inactive).

As for `O=C(O)C(F)(F)C(F)(F)C(F)(F)C(F)(F)C(F)(F)F`, the “activity change, negative = cytotoxicity” value was -1.27% (inactive).

As to `CN1CC[C@]23c4c5ccc(O)c4O[C@H]2[C@@H](O)C=C[C@H]3[C@H]1C5`, the “activity change, negative = cytotoxicity” value is -2.29% (inactive).

With `ClCc1ccccc1Cl`, the “activity change, negative = cytotoxicity” value was 4.14% (inactive).

For the molecule `CN(C1CCCCC1)C1CCCCC1`, the “activity change, negative = cytotoxicity” value is 4.78% (inactive).

In the case of `C=C(Cl)Cl`, the “activity change, negative = cytotoxicity” value is -0.0353% (inactive).

`N#CC(C#N)=Cc1ccc(O)c(O)c1`: the “activity change, negative = cytotoxicity” value was 5.04% [at 70.9 µM] (inactive).

As for `CCOc1cccc(C2(N3CCN(c4ccccc4)CC3)CCC(C)CC2)c1` (stereo unspecified), the “activity change, negative = cytotoxicity” value is -0.105% (inactive).

For the origin of these results see PubChem BioAssay (Tox21).
